# Rows were chosen to be rich in hits. Some 3.6% of all compounds tested hit in one or more screens of this group.
# D1 potentiator – enhances dopamine response at the human D1 receptor; P21728; HEK293 TREx D1 cells, calcium flux, dopamine EC20 potentiation; potentiation, % at 10 µM; actives 0.036% (n = 360,000); AID 504651; in the data active = potentiation above about 30%; also: 0% is about no effect
# TRHR agonist-1 – activates the human TRH receptor; P34981; activation, % at 2 µM; TRHR cells, calcium flux fluo-8, FDSS agonist mode; actives 0.18% (n = 360,000); in the data active = activation above about 30%; also: 0% is about no effect
# Target sequence (P34981 whole entry, looked up): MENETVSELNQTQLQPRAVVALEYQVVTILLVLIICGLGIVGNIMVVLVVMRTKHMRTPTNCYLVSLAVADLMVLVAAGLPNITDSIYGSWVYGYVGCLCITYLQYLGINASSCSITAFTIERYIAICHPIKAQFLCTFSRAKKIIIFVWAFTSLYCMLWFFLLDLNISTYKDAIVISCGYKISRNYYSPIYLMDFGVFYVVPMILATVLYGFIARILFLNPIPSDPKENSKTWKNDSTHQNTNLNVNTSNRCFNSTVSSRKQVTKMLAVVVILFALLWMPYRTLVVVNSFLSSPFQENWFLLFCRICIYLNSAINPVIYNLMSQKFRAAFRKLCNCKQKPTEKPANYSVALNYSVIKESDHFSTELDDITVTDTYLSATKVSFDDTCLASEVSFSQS
#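 Steps: seed TRHR cells overnight; add fluo-8 no-wash Ca dye, RT 30 min–1.5 h; record 10 s baseline; pin-transfer compounds; monitor fluorescence 1 cycle/s for the agonist window. Calcium increases flag candidate agonists.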
# D1 ag – activates the human D1 dopamine receptor | activation, % at 2 µM | AID 504660 | HEK293 T-REx D1 cells, calcium flux, agonist mode | actives 1% (n = 360,000) | P21728; in the data active = activation above about 30%; also: 0% is about no effect
#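 Inducible HEK293 T-REx D1 cells, force-coupled to calcium signalling, were plated at 4000 cells/well with tetracycline and held overnight at 30 C. After no-wash calcium dye loading, compound-evoked calcium rise over 180 s flagged agonists.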
# LDHA block – inhibitors of human lactate dehydrogenase A | purified LDHA, NADH/diaphorase-resazurin fluorescence; active compounds read low | activity change, % (values are at about 110 or 230 µM) | actives 0.15% (n = 480,000); in the data active = activity change below about -30%; inconclusive = mostly about -25% to -30%;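 also: plate controls were DMSO wells for no effect and wells without enzyme for full effect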
#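 Enzyme activity of human lactate dehydrogenase 5 (2 nM; 0.06 mM NADH, 0.2 mM pyruvate, 5 min, RT) is measured via a resazurin/diaphorase fluorescence readout of residual NADH.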
# TRHR enhancer-1 – TRH receptor (human) allosteric enhancement; P34981; TRHR cells, fluo-8 calcium fluorescence, EC20 TRH enhancement; enhancement, % at 2 µM; actives 0.66% (n = 360,000); AID 493056; in the data active = enhancement above about 30%; also: 0% is about no effect
#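 Enhancer read-out: after compound pinning and an initial kinetic agonist-mode read, an EC20 of TRH (10 nM final) was injected and fluo-8 calcium signal (Ex 480/Em 530) followed at 1 s/cycle for 100 cycles in TRHR-expressing cells.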
# D1 antag – antagonists of human D1 dopamine receptor; activity change, negative = inhibition, % at 10 µM; HEK293 TREx D1 cells, calcium flux, dopamine EC80; active compounds read low; actives 3.2% (n = 360,000); P21728; in the data active = activity change below about -30%; also: % is scaled to controls: 0 for no effect and ±100 for the full control effect
#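 Antagonism measured as reduced calcium response to an EC80 dopamine addition following 180 s compound pre-read; cells were inducible HEK293 Trex D1 plated overnight at 30 C, read kinetically at 1 cycle/sec.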
# TRHR enhancer-2 – confirmation of human TRH receptor allosteric enhancers | shares compounds with TRHR enhancer-1 | TRH receptor cell assay, enhancer confirmation qHTS | activity change, negative = inhibition, % at 46.1 µM | 970 tested, under 10 active | AID 493076;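 also: compound effect scored on response to added TRH at EC20 of 10 nM; 0% is about no effect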
# TRHR agonist-2 – confirmation of human TRH receptor agonists. shares compounds with TRHR enhancer-1. TRHR-expressing cells, agonist activation read-out. Potency, µM (doses to about 46.1 µM), inactives show at the top dose activation, actives largely listed as activators. actives 8% (n = 970). AID 493078; also: potency is read from the fitted curve at half-maximal effect; 0% is about no effect; nearly all actives have a fitted effect of over 75% in size
# * = called active by the depositor; ? = inconclusive; / = no result given. Unless noted, calls follow the shape of the dose curve; as a rule, active = well fitted curve in the direction sought with a large enough effect; inconclusive = small, poorly fitted or top-dose-only effect, or another doubt; inactive = no such curve, though single readings can be large; an effect the other way counts as inactive or inconclusive.
SMILES,D1 potentiator,TRHR agonist-1,D1 ag,LDHA block,TRHR enhancer-1,D1 antag,TRHR enhancer-2,TRHR agonist-2
CCOC(=O)c1sc(NC(=O)C2CCCO2)c(C(=O)OCC)c1C (stereo not drawn),-6,-1,2,1,8,-15,/,/
CC(=O)Nc1nc2n(n1)C(c1ccc(F)cc1)C=C(c1ccccc1)N2 (stereo not drawn),3,0,10,2,12,-4,/,/
O=C(Nc1cccc2ncccc12)c1ccco1,-7,0,5,-3,51*,4,-6,1%
O=C1CC(Nc2ccc(N3CCOCC3)cc2)C(=O)N1c1cccc(C(F)(F)F)c1 (stereo not drawn),-8,-1,10,11,46*,-9,0,-1%
Cc1ccc(O)c(NC(=O)c2ccccc2-c2ccccc2C(=O)O)c1,5,0,5,-11,43*,0,-2,7%
O=C(CC12CC3CC(CC(C3)C1)C2)Nc1ccccc1C(=O)c1ccccc1,/,/,/,2,/,/,/,/
Cc1ccc(Cl)cc1N1CCN(S(=O)(=O)N2CCCCC2)CC1,-1,0,10,-1,43*,12,0,1%
Oc1c(Cl)cc(Cl)cc1/C=C/c1ccc2cccc(O)c2n1,-1,42*,114*,1,-10,-14,?,?
COc1cc(C#N)c(NC(=O)CN2CCC(C(N)=O)CC2)cc1OC,5,0,6,-2,61*,-1,-5,6%
O=C(NCc1nc(-c2ccccc2)no1)c1cccs1,-2,0,3,-3,1,1,/,/
COc1ccc(N2C(=O)c3cccc4c(N(C)CCO)ccc(c34)C2=O)cc1,-3,35*,49*,-6,-10,-3,-5,21µM*
CN1C(=O)c2cccc3c(N(C)C)ccc(c23)C1=O,2,44*,60*,-15,8,-2,7,16µM*
CCCn1c(=O)n(CCC(=O)N(C)CC(=O)Nc2ccccc2Cl)c2ccccc21,/,/,/,13,/,/,/,/
C=CCn1cc(C(=O)N2CCN(C)CC2)c(=O)c2cc(S(=O)(=O)N(CC)CC)ccc21,-6,1,3,-4,53*,-14,-4,-1%
CCOC(=O)C1CCN(C(=O)c2cc3c(ccc4ccccc43)o2)CC1,-6,-1,-1,-4,42*,3,-5,2%
CC(=O)c1ccc(N2CCN(S(=O)(=O)c3ccc4c(c3)C(C)(C)C(=O)N4)CC2)cc1,-1,0,4,-10,18,-8,/,/
O=C(CSc1ccccc1C(=O)O)NC1CCCCCCC1,-3,0,1,1,-5,-9,/,/
CCN(CC)c1ccc(/C=N/NC(=O)c2cccc(S(=O)(=O)N3CCOCC3)c2)c(O)c1,-4,39*,12,-1,-2,-29,3,?
COc1ccc(/C=C2\SC(=S)N(CCC(=O)Nc3ccc(O)cc3)C2=O)cc1,-8,0,0,-6,7,27,/,/
COc1cc(C(=S)N2CCOCC2)ccc1OC(=O)c1cccc(C)c1,-1,-1,7,-2,49*,-10,-10,0%
CC(NC(=O)c1cc(Br)cs1)C1CCCO1 (stereo not drawn),0,0,-3,0,52*,-12,-4,-1%
C=CCN(CC=C)Cc1c(C)[nH]c2c(C)c(C)ccc2c1=O,-6,-1,2,-1,45*,2,-4,-1%
Cc1cc(SC(C)C(=O)NCC(=O)Nc2ccc(F)c(F)c2F)nc2ccccc12 (stereo not drawn),2,0,1,0,43*,4,?,2%
CC1(C)CC(NCCN2CCN(C3=CC(=C(C#N)C#N)CC(C)(C)C3)CC2)=CC(=C(C#N)C#N)C1,-5,0,0,0,2,2,/,/
CNC(=O)N1c2ccccc2CCc2ccccc21,-5,0,-2,-9,-4,-10,/,/
SMILES,D1 potentiator,TRHR agonist-1,D1 ag,LDHA block,TRHR enhancer-1,D1 antag,TRHR enhancer-2,TRHR agonist-2
CCOc1ccccc1NC(=O)C1CC(=O)n2ncnc2N1 (stereo not drawn),0,0,3,-5,48*,5,0,0%
CC(C)CCNC(=O)CCn1c(=S)oc2ccccc21,-6,0,0,-6,53*,-9,0,2%
COc1ccc(C2(C(N)=O)CCCCC2)cc1OC,0,0,4,-4,-6,-2,/,/
COc1ccc(NC(=O)CSc2nc3ccccc3n2CC(=O)NCc2ccc(F)cc2)cc1,0,-1,-1,-15,10,6,/,/
O=C(Nn1cnnc1)c1cccc(S(=O)(=O)N2CCOCC2)c1,0,102*,7,-3,5,1,5,-1%
COc1ccc(Cc2nc(P(=O)(OC)OC)c(NCc3ccc4c(c3)OCO4)o2)cc1,/,/,/,6,/,/,/,/
O=C(N/N=C\c1c(O)ccc2ccccc12)c1ccc(S(=O)(=O)N2CCCCC2)cc1,-9,60*,52*,9,26,-8,?,18µM*
CCC(C)NC(=O)c1cc2c(=O)n(CC)c3ccccc3c2s1 (stereo not drawn),-9,-1,2,-1,58*,4,-5,2%
CC1(C)CN=C(N(Cc2ccccc2)C(=O)Nc2ccccc2)S1,-3,3,11,-7,42*,2,4,?
NC(=O)COC(=O)c1c2c(nc3ccccc13)CCCCC2,-3,0,1,-13,49*,-17,0,6%
CC(=O)c1c(F)cccc1N1CCN(c2cccc(C(F)(F)F)c2)CC1,/,/,/,8,/,/,/,/
O=C(Nc1cccc(C(=O)N2CCCCCC2)c1)c1ccco1,-1,0,2,-4,4,-11,/,/
CC(Sc1nc2ccccc2[nH]1)C(=O)NC(=O)NC12CC3CC(CC(C3)C1)C2 (stereo not drawn),/,/,/,7,/,/,/,/
COc1ccc(C(=O)CSc2nnc(-c3cc(C)on3)o2)cc1,-1,0,3,-4,-2,-11,/,/
CCN(CC)c1ccc(/C=c2\sc3nc4ccccc4n3c2=O)c(O)c1,0,26,179*,-8,-2,-38*,2,21µM*
